Results filed as inconclusive are left out. Activity calls are given as the source filed them. Calls come from the whole dose curve; as a rule, active = well fitted inhibition curve with a large enough effect; inconclusive = small, poorly fitted or top-dose-only effect; inactive = no such curve, though single readings can be large or run the other way.

Consider 40 compounds from PubChem BioAssay (NCATS).
Potency is the fitted concentration of half-maximal effect.

The assay can be described thus: qHTS Screen of the MIPE 4.0 Collection Against Ewings Sarcoma (RDES) (AID 1259252). Note: nearly all actives have a fitted effect of over 35% in size. The note with it: RD-ES Ewing sarcoma viability, CellTiter-Glo, 48 h; series mostly up to 45.8 µM. From the text: There is a large unmet medical need for treatments for Ewing sarcoma, a pediatric sarcoma. We sought to identify compounds that inhibited Ewing sarcoma cells in vitro with the goal to then test promising drugs in two drug combinations in vitro to look for synergistic drug combinations. Promising combinations would then proceed to additional validation, including in vivo testing.
Using the NCATS developed oncology compound library called the Mechanism of Interrogation Plate (MIPE), four Ewing sarcoma cell lines were evaluated (TC32, TC71, RDES, EW8). Compounds, in a 12-point titration series, were incubated with cells for 48 hours and the read out was cell viability (CellTiter-Glo from Promega). These initial experiments were used to select appropriate concentrations of each single agent for subsequent two-drug matrix combinations such that the concentrations in the matrices would span both activity and non-activity.
Cells, in the log phase of growth, were seeded in 5 uL of RPMI plus 5% FBS, […] L-glutamine, 100 U/ml penicillin and 100 ug/ml streptomycin into 1536-well solid-bottom white tissue culture treated Greiner Bio One Plates (789173-F) using a MultiDrop Combi (Thermofisher Scientific) dispenser and a small sterile cassette. One column was media alone to be used as a :"no cells" control. The plates were then covered with sterilized stainless steel gasketed lids from Kalypsys. After allowing cells to attach for 4 hours, 23 nL of test compound or control (negative control DMSO and positive control 9.2 uM Bortezomib-final) were added from a 1536-well polypropylene compound source plate to each well using a 1536 head pin tool from Kalypsys. Cells were then incubated for 48 hours at 37C, 95% relative humidity and 5% CO2. After 48 hours, plates were removed from the incubator and 3 uL of CellTiter-Glo (Promega) was added using an Aurora Flying Reagent Dispenser Bioraptor. Plates were incubated at room temperature for 10 minutes prior to reading the luminescence on the Viewlux (PerkinElmer). The relative luciferase units are used to calculate the percent activity using the activity of DMSO in the cells and no cells columns for normalization of no inhibition and full inhibition respectively.
(In qHTS, concentration-response curves come from the screen itself.)
Regarding `Clc1ccc(CCC(Cn2ccnc2)Sc2c(Cl)cccc2Cl)cc1` (stereo not given), the Potency result is “inactive”. In the case of `O=c1c(-c2ccc(O)cc2)coc2cc(O)ccc12`, the Potency was 11.8 µM (active).

Turning to `Clc1ccc(C(c2ccc(Cl)cc2)n2cc[n+](CC(OCc3ccc(Cl)cc3Cl)c3ccc(Cl)cc3Cl)c2)cc1` (stereo not given), the Potency was 16.6 µM (active). For the compound `COc1ccc(C2Sc3ccccc3N(CCN(C)C)C(=O)C2OC(C)=O)cc1` (stereo not given), the Potency was 18.7 µM (active).

On to `NS(=O)(=O)c1cccc2c1C(=O)c1cccc(O)c1C2=O`, for which the Potency was 18.7 µM (active). The result for `CCn1cc(C(=O)O)c(=O)c2ccc(C)nc21` reads “inactive”; that for `O=c1cc(-c2ccccc2)oc2cc(O)c(O)c(O)c12`, 20.9 µM (active).

In the case of `Cc1ccc(C(=O)Nc2cccc(C(F)(F)F)c2)cc1Nc1nc(-c2cccnc2)nc2c1cnn2C`, the Potency is 14.8 µM (active). Under `CC1(C)CCC2=C(O1)c1ccccc1C(=O)C2=O` stands 26.4 µM (active); under `O=C(O)c1cc(O)c2c(c1)C(=O)c1cccc(O)c1C2=O`, “inactive”.

For `Nc1ncnc2c1ncn2[C@@H]1O[C@@H](CO)[C@H](O)[C@H]1O`, the Potency result was “inactive”. For the compound `CCOC1OC(=O)C[C@H]1NC(=O)[C@@H]1CCCN1C(=O)[C@@H](NC(=O)c1ccc(N)c(Cl)c1)C(C)(C)C` (stereo not given in full), the Potency entry is “inactive”. Under `Cc1nc(N)sc1-c1ccnc(Nc2ccc(N3CCOCC3)cc2)n1` stands 18.7 µM (active).

Take `O=C(CCc1ccc(O)cc1)c1c(O)cc(O)cc1O[C@@H]1O[C@H](CO)[C@H](O)[C@H](O)[C@H]1O`: the Potency entry was “inactive”. Regarding `O=c1c(-c2ccc(O)cc2)coc2cc(OC3O[C@H](CO)[C@H](O)[C@H](O)[C@H]3O)cc(O)c12` (stereo not given in full), the Potency is 3.72 µM (active). Take `C[N+]1(C)[C@@H]2CC(OC(=O)[C@H](CO)c3ccccc3)C[C@H]1[C@H]1O[C@@H]12` (stereo not given in full): the Potency result is “inactive”. Under `C[C@H](NC(=O)C(=O)Nc1ccccc1C(C)(C)C)C(=O)N[C@@H](CC(=O)O)C(=O)COc1c(F)c(F)cc(F)c1F` stands “inactive”; under `CO[C@H]1C=CC=C(C)C(=O)NC2=CC(=O)C(NCCN(C)C)=C(C[C@@H](C)C[C@H](OC)[C@@H](O)[C@@H](C)C=C(C)[C@@H]1OC(N)=O)C2=O`, 0.235 µM (active); under `O=C1C(Cl)=C(NCCN2CCOCC2)C(=O)c2ncccc21`, 8.33 µM (active).

In the case of `C[C@@H]1CCN(C(=O)CC#N)C[C@H]1N(C)c1ncnc2[nH]ccc12`, the Potency result was “inactive”.

With `COc1cc2nc(-c3ccc(N4CCN(C)CC4)cc3)nc(NCCN3CCOCC3)c2cc1OC`, the Potency was 0.0166 µM (active). With `CC(C)C(=O)Oc1ccc(CO)cc1[C@H](CCN(C(C)C)C(C)C)c1ccccc1`, the Potency entry was “inactive”. Turning to `CC=CC[C@@H](C)C(=O)[C@H]1C(=O)N[C@@H](C(C)C)C(=O)N(C)CC(=O)N(C)[C@@H](CC(C)C)C(=O)N[C@@H](C(C)C)C(=O)N(C)[C@@H](CC(C)C)C(=O)N[C@@H](C)C(=O)N[C@H](C)C(=O)N(C)[C@@H](CC(C)C)C(=O)N(C)[C@@H](CC(C)C)C(=O)N(C)[C@@H](C(C)C)C(=O)N1C`, the Potency was 18.7 µM (active).

For the compound `COc1cc2ncnc(Nc3ccc(F)c(Cl)c3)c2cc1OCCCN1CCOCC1`, the Potency is 10.8 µM (active). With `CC(=O)Oc1cc2c(s1)CCN(C(C(=O)C1CC1)c1ccccc1F)C2` (stereo not given), the Potency was 2.35 µM (active). For `COc1ccc(-c2coc3cc(O)ccc3c2=O)cc1`, the Potency result was “inactive”. The result for `O=C(O)c1ccccc1C(=O)Nc1ccc(-c2ccccc2)cc1` reads “inactive”; that for `CC[C@]1(O)C[C@@H]2CN(CCc3c([nH]c4ccccc34)[C@@](C(=O)OC)(c3cc4c(cc3OC)N(C=O)[C@@H]3C45CCN4CC=C[C@](CC)([C@H]45)[C@@H](OC(C)=O)[C@]3(O)C(=O)OC)C2)C1` (stereo not given in full), 16.6 µM (active). With `Oc1ccc(C2=Cc3ccc(O)cc3OC2)cc1`, the Potency was 5.9 µM (active). Under `c1ccc2c(Cc3c[nH]c4ccccc34)c[nH]c2c1` stands 2.64 µM (active); under `CC(C)OC(=O)CCCC=CC[C@@H]1[C@H](C=C[C@@H](O)COc2cccc(C(F)(F)F)c2)[C@H](O)C[C@@H]1O`, “inactive”; under `O=C1c2ccccc2-[n+]2ccc3c([nH]c4ccccc43)c21`, 1.05 µM (active). The result for `C[N+](C)(C)CC(=O)O` reads “inactive”; that for `CCc1ccc(OCc2ccccc2C(=O)Nc2ccc3nc(C)cc(N)c3c2)cc1`, 9.35 µM (active); that for `Cc1ccccc1C(C(=O)NC1CCCCC1)N(C(=O)Cn1ccnc1C)c1cccc(F)c1` (stereo not given), “inactive”. The result for `CC[C@@]1(O)C[C@H](O[C@H]2C[C@H](N(C)C)[C@H](O[C@H]3C[C@H](O)[C@H](O[C@H]4CCC(=O)[C@H](C)O4)[C@H](C)O3)[C@H](C)O2)c2c(cc3c(c2O)C(=O)c2c(O)cccc2C3=O)[C@@H]1C(=O)OC` reads 0.59 µM (active); that for `CCc1ccc(C=C2SC(=S)NC2=O)cc1`, “inactive”. For `CC(C(=O)O)c1ccc(-c2ccccc2)c(F)c1` (stereo not given), the Potency was 18.7 µM (active).

On to `CC(C)(C)COc1ccc(-n2cc(C(=O)O)cn2)cc1C#N`, for which the Potency result is “inactive”. For `NC(=O)c1cccc2[nH]c(-c3ccc([C@H]4CCCN4)cc3F)nc12`, the Potency was 7.43 µM (active).
